# Hit rate of the full screen: of about 5,500 compounds, about 2,000 (36%) were called active. Another 18% or so got no clear call; they are omitted. This is one part of the list. Unmarked numbers belong to inactive results. No stated cut-off is given here; in the data, active means normalized growth mostly below about 0.91 (no sharp cut-off); inconclusive means no clear call, values can overlap the other calls; inactive means mostly above about 0.92.
# Assay: chemical genetic growth profiling, strain panel (AID 1159580);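 further: tested at 20 µM; growth read once vehicle control cultures reached saturation at 30 °C; 1 = growth at the plate median or of vehicle wells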
# Conditions: S. cerevisiae deletion strains, growth OD
smiles,measurement,setting,value
Cc1ccc(S(=O)(=O)NC(=O)Nc2ccc(Sc3ccccc3)nc2Sc2ccccc2)cc1,normalized growth,"locus YAR019C, strain CDC15, stronger effect = lower value",0.984
same,normalized growth,"locus YBL105C, strain PKC1, stronger effect = lower value",0.967
same,normalized growth,"locus YBR135W, strain CKS1, stronger effect = lower value",0.968
same,normalized growth,"locus YBR136W, strain MEC1, stronger effect = lower value",0.972
same,normalized growth,"locus YBR160W, strain CDC28, stronger effect = lower value",0.969
same,normalized growth,"locus YDL017W, strain CDC7, stronger effect = lower value",0.974
same,normalized growth,"locus YDL028C, strain MPS1, stronger effect = lower value",0.974
same,normalized growth,"locus YDL101C, strain DUN1, stronger effect = lower value",0.983
same,normalized growth,"locus YDL108W, strain KIN28, stronger effect = lower value",0.966
same,normalized growth,"locus YDL132W, strain cdc53, stronger effect = lower value",0.956
same,normalized growth,"locus YDL214C, strain PRR2, stronger effect = lower value",0.927
same,normalized growth,"locus YDR052C, strain DBF4, stronger effect = lower value",0.978
same,normalized growth,"locus YDR054C, strain cdc34, stronger effect = lower value",0.969
same,normalized growth,"locus YDR226W, strain ADK1, stronger effect = lower value",0.977
same,normalized growth,"locus YDR477W, strain SNF1, stronger effect = lower value",0.936
same,normalized growth,"locus YER123W, strain YCK3, stronger effect = lower value",0.976
same,normalized growth,"locus YER133W, strain GLC7, stronger effect = lower value",0.961
same,normalized growth,"locus YFL009W, strain cdc4, stronger effect = lower value",0.957
same,normalized growth,"locus YFL029C, strain CAK1, stronger effect = lower value",0.979
same,normalized growth,"locus YFR003C, strain YPI1, stronger effect = lower value",0.969
same,normalized growth,"locus YFR019W, strain FAB1, stronger effect = lower value",0.993
same,normalized growth,"locus YFR028C, strain CDC14, stronger effect = lower value",0.974
same,normalized growth,"locus YGR040W, strain KSS1, stronger effect = lower value",0.942
same,normalized growth,"locus YGR052W, strain FMP48, stronger effect = lower value",0.982
same,normalized growth,"locus YGR092W, strain DBF2, stronger effect = lower value",0.913
same,normalized growth,"locus YHR030C, strain SLT2, stronger effect = lower value",0.745 (active)
same,normalized growth,"locus YHR079C, strain IRE1, stronger effect = lower value",0.948
same,normalized growth,"locus YHR082C, strain KSP1, stronger effect = lower value",1.03
same,normalized growth,"locus YHR205W, strain SCH9, stronger effect = lower value",0.946
same,normalized growth,"locus YIL147C, strain SLN1, stronger effect = lower value",0.977
same,normalized growth,"locus YJL095W, strain BCK1, stronger effect = lower value",0.933
same,normalized growth,"locus YJL128C, strain PBS2, stronger effect = lower value",0.967
same,normalized growth,"locus YJL157C, strain FAR1, stronger effect = lower value",0.97
same,normalized growth,"locus YJR016C, strain ILV3, stronger effect = lower value",0.98
same,normalized growth,"locus YJR066W, strain TOR1 (second series), stronger effect = lower value",0.967
same,normalized growth,"locus YJR066W, strain TOR1, stronger effect = lower value",0.95
same,normalized growth,"locus YKL048C, strain ELM1, stronger effect = lower value",0.97
same,normalized growth,"locus YKL067W, strain YNK1, stronger effect = lower value",0.914
same,normalized growth,"locus YKL101W, strain HSL1, stronger effect = lower value",0.957
same,normalized growth,"locus YKL193C, strain SDS22, stronger effect = lower value",0.972
same,normalized growth,"locus YKL203C, strain TOR2, stronger effect = lower value",1.04
same,normalized growth,"locus YLR113W, strain HOG1, stronger effect = lower value",0.885
same,normalized growth,"locus YLR133W, strain CKI1, stronger effect = lower value",0.954
same,normalized growth,"locus YLR403W, strain SFP1, stronger effect = lower value",0.999
same,normalized growth,"locus YML070W, strain DAK1, stronger effect = lower value",0.972
same,normalized growth,"locus YMR001C, strain CDC5, stronger effect = lower value",0.971
same,normalized growth,"locus YMR205C, strain PFK2 (second series), stronger effect = lower value",0.944
same,normalized growth,"locus YMR277W, strain FCP1, stronger effect = lower value",0.965
same,normalized growth,"locus YNL006W, strain LST8, stronger effect = lower value",0.968
same,normalized growth,"locus YNL020C, strain ARK1, stronger effect = lower value",0.949
same,normalized growth,"locus YNL161W, strain CBK1, stronger effect = lower value",0.973
same,normalized growth,"locus YNL183C, strain NPR1, stronger effect = lower value",0.969
same,normalized growth,"locus YNL207W, strain RIO2, stronger effect = lower value",0.966
same,normalized growth,"locus YNL222W, strain SSU72, stronger effect = lower value",0.948
same,normalized growth,"locus YNL307C, strain MCK1 (second series), stronger effect = lower value",0.945
same,normalized growth,"locus YOL078W, strain AVO1, stronger effect = lower value",0.966
same,normalized growth,"locus YOL136C, strain PFK27, stronger effect = lower value",0.972
same,normalized growth,"locus YOR061W, strain CKA2, stronger effect = lower value",0.938
same,normalized growth,"locus YOR119C, strain RIO1, stronger effect = lower value",0.98
same,normalized growth,"locus YOR231W, strain MKK1, stronger effect = lower value",0.976
same,normalized growth,"locus YOR329C, strain SCD5, stronger effect = lower value",0.977
same,normalized growth,"locus YPL031C, strain PHO85, stronger effect = lower value",0.94
same,normalized growth,"locus YPL153C, strain RAD53, stronger effect = lower value",0.946
same,normalized growth,"locus YPL204W, strain HRR25, stronger effect = lower value",0.934
same,normalized growth,"locus YPL209C, strain IPL1, stronger effect = lower value",0.976
same,normalized growth,"locus YPL256C, strain CLN2, stronger effect = lower value",0.955
same,normalized growth,"locus YPR025C, strain CCL1, stronger effect = lower value",0.97
same,normalized growth,"locus YPR106W, strain ISR1, stronger effect = lower value",0.979
same,normalized growth,"locus YPR111W, strain DBF20, stronger effect = lower value",0.954
same,normalized growth,"strain NNK1, stronger effect = lower value",0.974
same,normalized growth,"strain TSCII, stronger effect = lower value",0.963

# From PubChem BioAssay AID1159580 (chemical genetic matrix, 2015)
